Pf growth 96h = inhibits malaria parasite growth, 96 h. P. falciparum luciferase reporter growth, 96 h. actives 6.9% (n = 320,000). Potency, µM (top dose mostly 28.7 µM), most hits filed as inhibitors
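96 h incubation, 37 C, 5% CO2, of luciferase-reporter P. falciparum-infected RBCs (2% hematocrit, 0.05% parasitemia final) with test compounds; endpoint luminescence.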
CHX counter = counter-screen for Shiga toxin inhibitors: cycloheximide protein synthesis inhibition; max response, %; cell reporter, cycloheximide protein synthesis inhibition counterscreen; actives 12% (n = 300,000); AID 2314; in the data active = max response mostly above about 13%, no sharp cut-off; inactive = mostly below about 14%; also: read at 38.3 µM for the half of the compounds with a filed dose
Shiga inhibitor = Shiga toxin inhibition; inhibition, % at 38.7 µM; AID 2315; Vero cells, Shiga toxin protein synthesis inhibition reporter; actives 9.2% (n = 290,000); in the data active = inhibition mostly above about 28%, no sharp cut-off; inactive = mostly below about 43%
Pf growth 48h = inhibits P. falciparum growth in the first generation, 48 h; P. falciparum luciferase growth in erythrocytes, 48 h; actives 5.9% (n = 310,000); Potency, µM (doses to about 28.7 µM), most hits filed as inhibitors
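Luminescence readout; reporter = integrated firefly luciferase in P. falciparum. RBC culture at 2% hematocrit, 0.1% parasitemia final, 37 C/5% CO2; decreased signal taken as growth inhibition.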
Numbers stand for hits; [ ] = remark or other dose. An excerpt weighted towards active compounds, which were near 21% of everything screened. Unless noted, calls follow the shape of the dose curve; as a rule, active = well fitted inhibition curve with a large enough effect; inconclusive = small, poorly fitted or top-dose-only effect, or another doubt; inactive = no such curve, though single readings can be large or run the other way.

For Cc1ccc(S(=O)(=O)N2CCN(CC(=O)NCC3(N4CCOCC4)CCCCC3)CC2)cc1 the results were Pf growth 96h inactive and Pf growth 48h inactive.
For COc1ccc(-c2nnc(SCC(=O)NCC3CCCO3)n2C)cc1 (configuration not stated) the results were Pf growth 96h inconclusive, CHX counter inactive, Shiga inhibitor inactive and Pf growth 48h inactive.
Screening COCCNC(=O)c1cnn2c(C(F)(F)F)cc(-c3ccc(C)cc3)nc12 returned Pf growth 96h inactive, CHX counter inactive, Shiga inhibitor inactive and Pf growth 48h inactive.
Screening O=[N+]([O-])c1cccc(S(=O)(=O)c2cccc([N+](=O)[O-])c2)c1 returned Pf growth 96h inconclusive, CHX counter inactive, Shiga inhibitor inactive and Pf growth 48h inactive.
Screening Cc1ccccc1OCc1nnc(SCc2cc(=O)[nH]c3ccccc23)n1-c1ccccc1 returned Pf growth 96h inconclusive, CHX counter inactive, Shiga inhibitor inactive and Pf growth 48h inconclusive.
Screening COc1ccccc1N1C(=O)CC(N2CCN(c3ccc(Cl)cc3)CC2)C1=O (configuration not stated) returned Pf growth 96h inactive, CHX counter inactive and Pf growth 48h inactive.
Screening O=C(O)c1ccc(S(=O)(=O)N(Cc2ccccc2)Cc2ccccc2)cc1 returned Pf growth 96h inactive, CHX counter inactive, Shiga inhibitor inactive and Pf growth 48h inactive.
`Cc1cc2ncc(-c3ccccc3)nc2cc1C` gave Pf growth 96h inactive, CHX counter 38.9, Shiga inhibitor 106.4 and Pf growth 48h inactive.
For COc1ccc(CNC(=O)CN(Cc2ccc(OC)cc2)C(=O)CCC(=O)Nc2ccccn2)cc1 the results were Pf growth 96h inactive, CHX counter inactive, Shiga inhibitor inactive and Pf growth 48h inactive.
`O=c1[nH]c(=O)n(-c2ccccc2F)c(O)c1/C=C1\C=Nc2ccccc21` gave Pf growth 96h inactive, CHX counter 6.6, Shiga inhibitor inactive and Pf growth 48h inactive[0.00184 µM].
`CCOc1cc(/C=N/Nc2nnc(C)n2N)ccc1O` gave Pf growth 96h inactive, CHX counter 25, Shiga inhibitor 50 and Pf growth 48h inconclusive.
Screening COc1ccc(-c2cc3ncc(C(C)=O)c(C)n3n2)cc1 returned Pf growth 96h inconclusive, CHX counter 28, Shiga inhibitor 68 and Pf growth 48h inactive.
`Cc1ccc(-n2c(N)c(C(N)=O)sc2=S)cc1` gave Pf growth 96h inactive, CHX counter inactive and Shiga inhibitor inactive.
Screening COc1ccc(C2c3c(-c4cc(Cl)c(C)cc4O)n[nH]c3C(=O)N2Cc2cccnc2)cc1OC (configuration not stated) returned Pf growth 96h inactive, CHX counter inactive, Shiga inhibitor inactive and Pf growth 48h 3.3µM.
`CC(=O)Nc1ccc2ccccc2c1` gave Pf growth 96h inactive, CHX counter 29.2 and Shiga inhibitor inactive.
CC1(C)CC(=O)C=C(c2ccc(F)nc2)C1 was read as Pf growth 96h inactive and Pf growth 48h inactive.
Screening CCOC(=O)c1oc2ccc(/C=N/O)c(Cl)c2c1C returned Pf growth 96h inactive, CHX counter 29, Shiga inhibitor inactive and Pf growth 48h inactive.
CCOC(=O)c1c(S(=O)(=O)N2CCCCC2C)c(C)n(C)c1C (configuration not stated) was read as Pf growth 96h 1.7µM, CHX counter inactive, Shiga inhibitor inactive and Pf growth 48h inactive.
`CCOC(=O)c1c(S(=O)(=O)N2CCCC(C(=O)Nc3ccc(C)cn3)C2)c(C)n(C)c1C` (configuration not stated) gave Pf growth 96h inactive, CHX counter inactive, Shiga inhibitor inactive and Pf growth 48h 13µM.
Cc1ccc(S(=O)(=O)N(Cc2ccccc2)c2ccccc2C(=O)NCc2ccco2)cc1 was read as Pf growth 96h 5.9µM, CHX counter 25, Shiga inhibitor inactive and Pf growth 48h 10µM.
Screening CCCCOc1ccc(-c2cnc3ccccc3n2)cc1 returned Pf growth 96h inconclusive, CHX counter 45.3, Shiga inhibitor 59.9 and Pf growth 48h inactive.
`O=C(Nc1cccc(NC(=O)c2ccc(-c3ccc(Br)cc3)o2)c1)c1ccccc1` gave Pf growth 96h inactive, CHX counter inactive and Shiga inhibitor inactive.
`COC(=O)c1ccc(-c2ccc(C3C4C=CCC(C)C4C(=O)N3Cc3ccccc3)c(F)c2)cc1` (configuration not stated) gave CHX counter inactive and Shiga inhibitor inactive.
For CC(C)c1ccc(C2=C(O)c3ccccc3C(=O)C2=O)cc1 the results were Pf growth 96h inactive, CHX counter inactive, Shiga inhibitor inactive and Pf growth 48h 1.47µM.
Screening Cc1ccccc1-n1c(O)c(/C=C2/C(c3ccccc3)=Nc3ccccc32)c(=O)[nH]c1=O returned Pf growth 96h inactive, CHX counter 54.2, Shiga inhibitor 85.6 and Pf growth 48h 11.7µM.
CC(C)CC(=O)c1c[nH]c(C(=O)NCc2ccc(F)cc2)c1 was read as Pf growth 96h inactive, CHX counter inactive, Shiga inhibitor inactive and Pf growth 48h inactive[0.00184 µM].
For COc1ccc(N2CC(NC(=O)N3CCN(C(=O)c4ccco4)CC3)CC2=O)cc1OC (configuration not stated) the results were Pf growth 96h inactive and Pf growth 48h inactive.
For N#Cc1ccc(C(=O)Nc2ccc3ccccc3c2)cc1 the results were Pf growth 96h inactive, CHX counter 26, Shiga inhibitor 103 and Pf growth 48h inactive.
`Cc1nc2c(-c3ccccc3)c(C)nn2c(C)c1CCC(=O)N1CCOCC1` gave Pf growth 96h inconclusive, CHX counter inactive, Shiga inhibitor inactive and Pf growth 48h inconclusive.
Screening CC(C)C(=O)Nc1ccc(NC(=O)c2ccccc2Cl)nc1 returned Pf growth 96h inconclusive, CHX counter 38.1, Shiga inhibitor 71.3 and Pf growth 48h inactive.
For COc1cccc(/C=N/NC(=O)c2ccc(N(C)S(=O)(=O)c3ccccc3)cc2)c1OC the results were Pf growth 96h inactive, CHX counter inactive, Shiga inhibitor inactive and Pf growth 48h inconclusive.
`COc1ccc2oc(C(=O)OCC(=O)N3C(C)CCCC3C)c(C)c2c1` (configuration not stated) gave Pf growth 96h inactive, CHX counter 37, Shiga inhibitor 63 and Pf growth 48h inactive.
For CCCCCCn1c(SCC(=O)c2c(N)n(C)c(=O)n(C)c2=O)nc2ccccc21 the results were Pf growth 96h 0.93µM, CHX counter inactive and Shiga inhibitor inactive.
CCCC(=O)Nc1ccc(NC(=O)c2ccccc2F)cn1 was read as Pf growth 96h inactive, CHX counter 16.1, Shiga inhibitor inactive and Pf growth 48h inactive.
O=C(NC1CC2CCCC(C1)N2C(=S)NCCc1ccccc1)C1CC1 (configuration not stated) was read as Pf growth 96h inactive, CHX counter inactive, Shiga inhibitor inactive and Pf growth 48h inactive.
`Cn1c(N)c(C(=O)COC(=O)c2cc(C(F)(F)F)nc3ccccc23)c(=O)n(Cc2ccccc2)c1=O` gave Pf growth 96h inconclusive, CHX counter inactive, Shiga inhibitor inactive and Pf growth 48h inactive.
Screening Cc1occc1C(=O)NNC(=O)c1ccccc1[N+](=O)[O-] returned Pf growth 96h inactive, CHX counter inactive, Shiga inhibitor inactive and Pf growth 48h inactive.
Screening NS(=O)(=O)c1ccc(CCNC(=O)c2ccc(C#CC3(O)CCCCC3)cc2)cc1 returned Pf growth 96h inactive, CHX counter inactive, Shiga inhibitor inactive and Pf growth 48h inactive.
For COc1ccc(N(C)C(=O)c2cc3c(s2)-c2c(C)cccc2OC3)c(OC)c1 the results were Pf growth 96h inconclusive, CHX counter inactive, Shiga inhibitor inactive and Pf growth 48h inconclusive.

Screens deposited in PubChem BioAssay by National Center for Advancing Translational Sciences (NCATS).
